Source: PubChem BioAssay (National Center for Advancing Translational Sciences (NCATS))
SARS PLpro yeast = qHTS of Yeast-based Assay for SARS-CoV PLP. Potency, µM (highest dose often 32.9 µM), for inactives: at the top dose activity, positive = growth rescue, usual class: activators. AID 485353, 2010. S. cerevisiae expressing SARS-CoV PLpro, growth rescue. 330,000 tested, 0.19% active; further: potency means the concentration at half of the fitted maximal effect; 0% is about no effect; nearly all actives have a fitted effect of over 55% in size
Pf growth 96h = Primary qHTS for delayed death inhibitors of the malarial parasite plastid, 96 hour incubation; P. falciparum luciferase reporter growth, 96 h; Potency, µM (titrated, usually from 28.7 µM), inactives show at the highest dose activity change, negative = inhibition, usual class: inhibitors; 320,000 tested, 6.9% active; AID 504834, 2011; active means well fitted inhibition curve with a large enough effect; inconclusive means small, poorly fitted or top-dose-only effect, or another doubt; inactive means no such curve, though single readings can be large or run the other way; further: potency means the concentration at half of the fitted maximal effect; on the % scale 0 is the no-effect control and ±100 the full control effect
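P. falciparum expressing integrated firefly luciferase, in erythrocytes at 2% hematocrit, 0.05% parasitemia, incubated with compounds 96 h at 37 C, 5% CO2. Growth inhibition read as loss of luminescence; two-generation exposure targets delayed-death apicoplast inhibitors.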
CHX counter = Cycloheximide Counterscreen for Small Molecule Inhibitors of Shiga Toxin; cell reporter, cycloheximide protein synthesis inhibition counterscreen; max response, %; 300,000 tested, 12% active; AID 2314, 2010; in the data active means max response mostly above about 13%, no sharp cut-off; inactive means mostly below about 14%; further: read at 38.3 µM for the half of the compounds with a filed dose; 0% is about no effect
NS1 inh = qHTS Assay for Inhibitors of Influenza NS1 Protein Function; Potency, µM (series often up to 46.1 µM), inactives show top-dose activity, positive = more growth; 270,000 tested, 0.4% active; AID 2326, 2010; further: potency means the concentration at half of the fitted maximal effect; actives are rising curves; nearly all actives have a fitted effect of over 50% in size
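OD600 was taken as the measure of yeast growth restored by compound in an NS1-expressing S. cerevisiae strain. Cells had been washed out of glucose medium and diluted 1:100 into galactose -URA medium, pH 6.0.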
Pf growth 48h = Primary qHTS for delayed death inhibitors of the malarial parasite plastid, 48 hour incubation | AID 504832, 2011 | Potency, µM (top dose mostly 28.7 µM), for the others: at the top dose activity change, negative = inhibition, hits mostly inhibitors | P. falciparum luciferase growth in erythrocytes, 48 h | 310,000 tested, 5.9% active; active means well fitted inhibition curve with a large enough effect; inconclusive means small, poorly fitted or top-dose-only effect, or another doubt; inactive means no such curve, though single readings can be large or run the other way; further: potency means the concentration at half of the fitted maximal effect; on the % scale 0 is the no-effect control and ±100 the full control effect
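Luciferase-expressing P. falciparum in infected erythrocytes (2% hematocrit, 0.1% parasitemia final) in RPMI 1640/0.5% Albumax were exposed to compound for 48 hours at 37 C, 5% CO2; growth read as luminescence.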
Shiga toxin inh = A qHTS for Small Molecule Inhibitors of Shiga Toxin; Vero cells, Shiga toxin protein synthesis inhibition reporter; inhibition, % at 38.7 µM; 290,000 tested, 9.2% active; in the data active means inhibition mostly above about 28%, no sharp cut-off; inactive means mostly below about 43%; further: 0% is about no effect
* hit, by the source's call; i = inactive; ? = inconclusive; . = no result given; + = active, no number; [ ] = another dose, or the depositor's remark. An excerpt weighted towards active compounds, which were near 21% of everything screened. Unless noted, the call rests on the fitted dose curve.

SMILES | SARS PLpro yeast | Pf growth 96h | CHX counter | NS1 inh | Pf growth 48h | Shiga toxin inh
CCOC(=O)C1=C(N)Oc2cc(O)ccc2C1c1ccc(Br)cc1 (stereo not drawn) | -5% | ? | 0 | 7% | 0% | 10
COc1ccc(CCNC(=O)c2cc(C3CC3)on2)cc1OC | -2% | 2% | 8 | -5% | 6% | 15
CCC(=O)N1N=C(c2cccs2)CC1c1ccc(C)cc1 (stereo not drawn) | -2% | ? | 10 | 0% | -15% | -6
CN1CCc2cccc3c2[C@@H]1Cc1ccc(O)c(O)c1-3 | 0% | 2.6µM* | 2 | -20% | 2.6µM* | -5
N#C/C(=N\Nc1ccccc1)C(=N)N1CCCCC1 | -7% | 158% | 28* | 0% | . | 61*
COc1cc(NC(=O)c2csc3c2CCCC3)ncn1 | 1% | ? | 40* | -6% | . | 53*
Cc1cc(C(=O)NNC(=O)c2ccc(Cl)cc2Cl)c(C)o1 | -1% | 22% | . | . | 16% | .
CCc1cccc(C)c1NC(=O)CN(C)C1=NS(=O)(=O)c2ccccc21 | 0% | 27% | . | . | 12% | .
O=c1c2ccccc2nc(/C=C/c2ccc([N+](=O)[O-])o2)n1-c1ccc(O)cc1 | 0% | ? | 15 | . | 9.3µM* | 21
COc1cc2c(cc1OC)C(C(=O)Nc1ccccn1)C(c1cccnc1)N(C)C2=O (stereo not drawn) | 3% | 1.7µM* | -2 | -3% | -17% | -13
Cc1ccc(Nc2cc(C)nc3nc(C)nn23)cc1 | ? | 23% | -5 | ? | ? | -10
O=C(Cn1c(=O)n(Cc2ccco2)c(=O)c2cc(Cl)ccc21)NCC1CCCO1 (stereo not drawn) | -2% | 72% | -2 | 1% | 10% | 13
COc1cccc2cc(C(=O)Nc3cccnc3N3CCOCC3)c(=O)oc12 | 0% | . | 0 | -9% | 18% | 8
CC1NC(=S)N(C2CCCCC2)C1=O (stereo not drawn) | 2% | 4.7µM* | 5 | . | 29% | 19
Cc1ccc(NC(=O)NCCN2CCCCC2)cc1C | 2% | 17µM* | 8 | -13% | 2% | 19
CN1CCN(c2nc(-c3ccc(C(C)(C)C)cc3)nc3ccccc23)CC1 | 1% | 25% | 57* | -2% | -7% | 59*
CC(C)[C@H](NC(=O)c1ccccc1F)C(=O)OCC(=O)NC1CC1 | 3% | . | . | . | . | .
Cc1ccc(S(=O)(=O)Oc2ccccc2/C=N/Nc2ccc(C(=O)O)cc2)cc1 | 1% | -7% | 26* | -1% | 1% | 30
Cc1nc(-c2ccc(S(=O)(=O)Oc3ccccc3Cl)s2)cs1 | 0% | 49% | 26* | -4% | 33% | 33*
CC(N)[C@H](O)c1ccc(O)c(O)c1 (stereo partly drawn) | . | . | -6 | -5% | . | -14
O=C(Nc1ccccc1Cl)c1ccc(COc2ccc3c(c2)CCC3)cc1 | 12% | 83% | 25* | 16% | 44% | 60*
CCCCN(CC)C(=O)c1ccc(Cl)c(Cl)c1 | 1% | . | 14* | 0% | -5% | 29
COc1cc(/C=C2\SC(=S)N(NC(=O)c3ccc(O)cc3)C2=O)ccc1O | 1% | 16% | 7 | 10% | 33% | 8
Cc1ccc(-c2cc(-c3ccco3)c3c(N)c(C(=O)NN)oc3n2)cc1 | -2% | ? | 0 | ? | 4.7µM* | 14
C=CCn1c(SCC(=O)OCC)nc(C(F)(F)F)cc1=O | -1% | 4% | -3 | -1% | 5% | -7
SMILES | SARS PLpro yeast | Pf growth 96h | CHX counter | NS1 inh | Pf growth 48h | Shiga toxin inh
CCC(C)(C)n1nnnc1CN(Cc1cc2cc(OC)ccc2[nH]c1=O)C1CCCC1 | 4% | 24% | -4 | -32% | ? | 8
CN(C)C(=O)Oc1ccc(OC(=O)N(C)C)cc1 | 2% | . | -1 | 1% | 8% | -14
CC(=O)c1ccc(NCC2COc3ccccc3O2)c([N+](=O)[O-])c1 (stereo not drawn) | -4% | 156% | 31* | . | i | 57*
Cc1cccc(-n2c(O)c(/C=C3/C(c4ccccc4)=Nc4ccccc43)c(=O)[nH]c2=O)c1 | -4% | 12µM* | 20* | -99% | 10µM* | 32*
O=C(Nc1ccccn1)c1csc2c1CCCC2 | -5% | ? | 49* | -57% | 58% | 84*
CCCCC(=O)Nc1ccc(C(=O)NNC(=O)c2ccccc2Br)cc1 | 5% | 8% | -1 | 1% | 38% | 11
CC(C)c1ccc(NC(=O)Cn2c(=O)oc3cccnc32)cc1 | 0% | ? | 0 | -1% | 14% | 24
COc1cc(/C=N/NC(=S)Nc2cccc(Cl)c2C)ccc1OCC(=O)N1CC(C)OC(C)C1 (stereo not drawn) | -8% | ? | 4 | ? | 9.3µM* | -2
Cc1noc(NS(=O)(=O)c2ccc(N/C=C\C(=O)c3ccc(Br)cc3)cc2)c1C | -4% | 52% | 19* | -82% | 20% | 58*
CCOC(=O)c1nc(N)c(C(=O)OCC)[nH]1 | 5% | . | -4 | 12% | 16% | 13
CN(C)S(=O)(=O)c1cccc(NC(=O)c2cccc(N3C(=O)CCC3=O)c2)c1 | 0% | 0% | . | . | ? | .
CN(C)c1ccc(/C=N/n2c(-c3ccccc3Br)n[nH]c2=S)cc1 | 1% | 23% | 17* | 15% | 18% | 54
COC(=O)C(=Nc1ccccc1)/C(C(=O)C(=O)N(C)c1ccccc1)=C(\O)c1ccccc1 | 0% | 87% | 44* | 8% | 34% | 119*
C=CC[N+]1([C@H]2C[C@H]3[C@@H]4CC[C@H]5C[C@H](O)[C@@H](N6CCOCC6)C[C@]5(C)[C@H]4CC[C@]3(C)[C@H]2OC(C)=O)CCCC1 | . | 4.3µM* | . | . | 6.7µM* | .
CN(C)/C=C/C(=O)/C=C/c1ccc(Cl)cc1 | -5% | 34% | 45* | -38% | 28% | 87*
O=C(NC[C@@H](O)CO)c1c(I)c(C(=O)NC[C@@H](O)CO)c(I)c(N(CCO)C(=O)CO)c1I | . | 16%[12.8 µM] | . | . | 4%[12.8 µM] | .
Cc1cccc(-n2c(/C=C/c3ccc([N+](=O)[O-])o3)nc3ccccc3c2=O)c1 | -100% | 70% | 5 | -5% | ? | -4
O=C(Nc1ccc(Br)cc1)c1cccc(N2C(=O)C3C4C=CC(C4)C3C2=O)c1 (stereo not drawn) | 24% | ? | 10 | 13% | -24% | 20
